Laboratory results from PubChem BioAssay AID1159580 (chemical genetic matrix, 2015).
In all, about 5,500 compounds went through this assay and about 2,000 (36%) were called active. Not shown: some 18% with an inconclusive outcome. The list shows a part of the results. A number with no mark means an inactive call. No stated cut-off is given here; in the data, active means normalized growth mostly below about 0.91 (no sharp cut-off); inconclusive means no clear call, values can overlap the other calls; inactive means mostly above about 0.92.

Assay: chemical genetic growth profiling, strain panel (AID 1159580);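 further: tested at 20 µM; growth read once vehicle control cultures reached saturation at 30 °C; 1 = growth at the plate median or of vehicle wells; lower values mean less growth of the strain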
Settings: S. cerevisiae deletion strains, growth OD
[1] = locus YHR030C, strain SLT2, active compounds read low
[2] = locus YHR079C, strain IRE1, active compounds read low
[3] = locus YJL095W, strain BCK1, active compounds read low
[4] = locus YJR066W, strain TOR1, active compounds read low
[5] = locus YLR113W, strain HOG1, active compounds read low
[6] = locus YNL183C, strain NPR1, active compounds read low
[7] = locus YOR231W, strain MKK1, active compounds read low
[8] = locus YPL256C, strain CLN2, active compounds read low

In the case of `O=C1Nc2ccccc2/C1=N/N=C\c1ccccc1Cl`, the normalized growth (locus YAR019C, strain CDC15, active compounds read low) is reported as 0.975, the normalized growth (locus YBL105C, strain PKC1, active compounds read low) is reported as 0.967 and the normalized growth (locus YBR135W, strain CKS1, active compounds read low) is reported as 0.986. The normalized growth (locus YBR136W, strain MEC1, active compounds read low) was 0.966, the normalized growth (locus YBR160W, strain CDC28, active compounds read low) was 0.972 and the normalized growth (locus YDL017W, strain CDC7, active compounds read low) was 0.97. For the same molecule, the normalized growth (locus YDL028C, strain MPS1, active compounds read low) was 0.97, the normalized growth (locus YDL101C, strain DUN1, active compounds read low) was 0.97 and the normalized growth (locus YDL108W, strain KIN28, active compounds read low) was 0.969. It also gave a normalized growth (locus YDL132W, strain cdc53, active compounds read low) of 0.977, a normalized growth (locus YDL214C, strain PRR2, active compounds read low) of 0.92 and a normalized growth (locus YDR052C, strain DBF4, active compounds read low) of 0.968. The normalized growth (locus YDR054C, strain cdc34, active compounds read low) was 0.97, the normalized growth (locus YDR226W, strain ADK1, active compounds read low) was 0.987 and the normalized growth (locus YDR477W, strain SNF1, active compounds read low) was 0.909. For the same molecule, the normalized growth (locus YER123W, strain YCK3, active compounds read low) was 0.85, the normalized growth (locus YER133W, strain GLC7, active compounds read low) was 0.928 and the normalized growth (locus YFL009W, strain cdc4, active compounds read low) was 0.978. It also gave a normalized growth (locus YFL029C, strain CAK1, active compounds read low) of 0.982, a normalized growth (locus YFR003C, strain YPI1, active compounds read low) of 0.966 and a normalized growth (locus YFR019W, strain FAB1, active compounds read low) of 0.935. It also gave a normalized growth (locus YFR028C, strain CDC14, active compounds read low) of 0.987, a normalized growth (locus YGR040W, strain KSS1, active compounds read low) of 0.903 and a normalized growth (locus YGR052W, strain FMP48, active compounds read low) of 0.838. The normalized growth (locus YGR092W, strain DBF2, active compounds read low) was 0.867, the normalized growth [1] was 0.83 (active) and the normalized growth [2] was 0.906. The normalized growth (locus YHR082C, strain KSP1, active compounds read low) was 0.918, the normalized growth (locus YHR205W, strain SCH9, active compounds read low) was 0.858 and the normalized growth (locus YIL147C, strain SLN1, active compounds read low) was 0.973. For the same molecule, the normalized growth [3] was 0.798, the normalized growth (locus YJL128C, strain PBS2, active compounds read low) was 0.925 and the normalized growth (locus YJL157C, strain FAR1, active compounds read low) was 0.928. It also gave a normalized growth (locus YJR016C, strain ILV3, active compounds read low) of 0.986, a normalized growth (locus YJR066W, strain TOR1 (second series), active compounds read low) of 0.916 and a normalized growth [4] of 0.9. The normalized growth (locus YKL048C, strain ELM1, active compounds read low) was 0.901, the normalized growth (locus YKL067W, strain YNK1, active compounds read low) was 0.896 and the normalized growth (locus YKL101W, strain HSL1, active compounds read low) was 0.893. The normalized growth (locus YKL193C, strain SDS22, active compounds read low) was 0.971, the normalized growth (locus YKL203C, strain TOR2, active compounds read low) was 0.954 and the normalized growth [5] was 0.708 (active). For the same molecule, the normalized growth (locus YLR133W, strain CKI1, active compounds read low) was 0.916, the normalized growth (locus YLR403W, strain SFP1, active compounds read low) was 0.902 and the normalized growth (locus YML070W, strain DAK1, active compounds read low) was 0.897. It also gave a normalized growth (locus YMR001C, strain CDC5, active compounds read low) of 0.976, a normalized growth (locus YMR205C, strain PFK2 (second series), active compounds read low) of 0.887 and a normalized growth (locus YMR277W, strain FCP1, active compounds read low) of 0.972. For the same molecule, the normalized growth (locus YNL006W, strain LST8, active compounds read low) was 0.974, the normalized growth (locus YNL020C, strain ARK1, active compounds read low) was 0.896 and the normalized growth (locus YNL161W, strain CBK1, active compounds read low) was 0.976. For the same molecule, the normalized growth [6] was 0.841, the normalized growth (locus YNL207W, strain RIO2, active compounds read low) was 0.974 and the normalized growth (locus YNL222W, strain SSU72, active compounds read low) was 0.979. For the same molecule, the normalized growth (locus YNL307C, strain MCK1 (second series), active compounds read low) was 0.855, the normalized growth (locus YOL078W, strain AVO1, active compounds read low) was 0.968 and the normalized growth (locus YOL136C, strain PFK27, active compounds read low) was 0.904. For the same molecule, the normalized growth (locus YOR061W, strain CKA2, active compounds read low) was 0.888, the normalized growth (locus YOR119C, strain RIO1, active compounds read low) was 0.93 and the normalized growth [7] was 0.823. It also gave a normalized growth (locus YOR329C, strain SCD5, active compounds read low) of 0.965, a normalized growth (locus YPL031C, strain PHO85, active compounds read low) of 0.877 and a normalized growth (locus YPL153C, strain RAD53, active compounds read low) of 0.915. The normalized growth (locus YPL204W, strain HRR25, active compounds read low) was 0.888, the normalized growth (locus YPL209C, strain IPL1, active compounds read low) was 0.977 and the normalized growth [8] was 0.907. For the same molecule, the normalized growth (locus YPR025C, strain CCL1, active compounds read low) was 0.97, the normalized growth (locus YPR106W, strain ISR1, active compounds read low) was 0.97 and the normalized growth (locus YPR111W, strain DBF20, active compounds read low) was 0.963. It also gave a normalized growth (strain NNK1, active compounds read low) of 0.967 and a normalized growth (strain TSCII, active compounds read low) of 0.976.
With `CC[C@]12C=CCN3CC[C@@]4(c5ccc(OC)cc5N(C)C4[C@@](O)(C(=O)OC)[C@@H]1OC(C)=O)[C@@H]32` (stereo partly specified) the normalized growth (locus YAL021C, strain ccr4, active compounds read low) was 1.01, the normalized growth (locus YAL026C, strain drs2, active compounds read low) was 0.993 and the normalized growth (locus YAL030W, strain snc1, active compounds read low) was 1.02. For the same molecule, the normalized growth (locus YBL061C, strain skt5, active compounds read low) was 1.01, the normalized growth (locus YBR009C, strain hhf1, active compounds read low) was 1.01 and the normalized growth (locus YBR023C, strain chs3, active compounds read low) was 1.01. It also gave a normalized growth (locus YBR171W, strain sec66, active compounds read low) of 0.995, a normalized growth (locus YBR231C, strain swc5, active compounds read low) of 0.996 and a normalized growth (locus YBR279W, strain paf1, active compounds read low) of 1. The normalized growth (locus YCL011C, strain gbp2, active compounds read low) was 1.02, the normalized growth (locus YCL016C, strain dcc1, active compounds read low) was 0.988 and the normalized growth (locus YCL061C, strain MRC1, active compounds read low) was 1.01. The normalized growth (locus YCL069W, strain vba3, active compounds read low) was 1, the normalized growth (locus YCR088W, strain abp1, active compounds read low) was 1 and the normalized growth (locus YDL005C, strain med2, active compounds read low) was 0.992. For the same molecule, the normalized growth (locus YDL040C, strain nat1, active compounds read low) was 1.02, the normalized growth (locus YDR001C, strain nth1, active compounds read low) was 1.02 and the normalized growth (locus YDR069C, strain doa4, active compounds read low) was 0.989. The normalized growth (locus YDR137W, strain rgp1, active compounds read low) was 0.949, the normalized growth (locus YDR159W, strain sac3, active compounds read low) was 1 and the normalized growth (locus YDR195W, strain ref2) was 1.01. The normalized growth (locus YDR297W, strain sur2, active compounds read low) was 0.996, the normalized growth (locus YDR334W, strain swr1, active compounds read low) was 1.04 and the normalized growth (locus YDR335W, strain msn5, active compounds read low) was 1.01. For the same molecule, the normalized growth (locus YDR392W, strain spt3, active compounds read low) was 0.943, the normalized growth (locus YEL003W, strain gim4, active compounds read low) was 1 and the normalized growth (locus YEL037C, strain rad23, active compounds read low) was 1. It also gave a normalized growth (locus YEL061C, strain CIN8 (second series), active compounds read low) of 1.02, a normalized growth (locus YER015W, strain faa2, active compounds read low) of 1.01 and a normalized growth (locus YER016W, strain bim1, active compounds read low) of 0.993. The normalized growth (locus YER111C, strain swi4, active compounds read low) was 0.981, the normalized growth (locus YER155C, strain BEM2 (second series), active compounds read low) was 0.973 and the normalized growth (locus YFR010W, strain ubp6, active compounds read low) was 1. It also gave a normalized growth (locus YGL167C, strain pmr1, active compounds read low) of 0.992, a normalized growth (locus YGL173C, strain kem1, active compounds read low) of 0.998 and a normalized growth (locus YGL227W, strain vid30, active compounds read low) of 0.989. The normalized growth (locus YGL240W, strain doc1, active compounds read low) was 1, the normalized growth (locus YGL253W, strain hxk2, active compounds read low) was 1.03 and the normalized growth (locus YHR013C, strain ard1, active compounds read low) was 0.966. For the same molecule, the normalized growth (locus YHR027C, strain rpn1, active compounds read low) was 1.01, the normalized growth [1] was 0.912 and the normalized growth [2] was 0.924. It also gave a normalized growth (locus YHR142W, strain chs7, active compounds read low) of 1.04, a normalized growth (locus YJL092W, strain hpr5, active compounds read low) of 1.01 and a normalized growth (locus YJL095W, strain BCK1 (second series), active compounds read low) of 1. It also gave a normalized growth [3] of 0.983, a normalized growth (locus YJL115W, strain asf1, active compounds read low) of 0.999 and a normalized growth (locus YJL129C, strain trk1, active compounds read low) of 1.02. The normalized growth (locus YJL154C, strain vps35, active compounds read low) was 0.992, the normalized growth (locus YJL164C, strain tpk1, active compounds read low) was 1.01 and the normalized growth (locus YJL166W, strain qcr8, active compounds read low) was 1.01. It also gave a normalized growth (locus YJL187C, strain SWE1, active compounds read low) of 1, a normalized growth [4] of 0.909 and a normalized growth (locus YKL160W, strain elf1, active compounds read low) of 0.995. For the same molecule, the normalized growth (locus YKR026C, strain gcn3, active compounds read low) was 1.01, the normalized growth (locus YKR091W, strain srl3, active compounds read low) was 0.992 and the normalized growth (locus YLL001W, strain dnm1, active compounds read low) was 0.997. The normalized growth (locus YLL026W, active compounds read low) was 0.992, the normalized growth (locus YLL041C, strain sdh2, active compounds read low) was 1.01 and the normalized growth (locus YLR027C, strain aat2, active compounds read low) was 1.01. The normalized growth [5] was 0.942, the normalized growth (locus YLR221C, strain rsa3, active compounds read low) was 0.999 and the normalized growth (locus YLR258W, strain gsy2, active compounds read low) was 1.01. It also gave a normalized growth (locus YLR262C, strain YPT6 (second series), active compounds read low) of 0.927, a normalized growth (locus YLR320W, strain mms22, active compounds read low) of 0.97 and a normalized growth (locus YLR342W, strain FKS1, active compounds read low) of 0.965. It also gave a normalized growth (locus YLR357W, strain rsc2, active compounds read low) of 1.02, a normalized growth (locus YLR370C, strain arc18, active compounds read low) of 1.01 and a normalized growth (locus YLR384C, strain iki3, active compounds read low) of 1.01. For the same molecule, the normalized growth (locus YML120C, strain ndi1, active compounds read low) was 0.994, the normalized growth (locus YMR058W, strain fet3, active compounds read low) was 1.04 and the normalized growth (locus YMR125W, strain sto1, active compounds read low) was 1.03. The normalized growth (locus YMR129W, active compounds read low) was 1, the normalized growth (locus YMR205C, strain PFK2, active compounds read low) was 1.01 and the normalized growth (locus YMR231W, strain pep5, active compounds read low) was 0.993. The normalized growth (locus YNL071W, strain lat1, active compounds read low) was 0.985, the normalized growth [6] was 0.961 and the normalized growth (locus YNL209W, strain ssb2, active compounds read low) was 1.01. It also gave a normalized growth (locus YNL248C, strain rpa49, active compounds read low) of 0.982, a normalized growth (locus YNL322C, strain KRE1 (second series), active compounds read low) of 0.987 and a normalized growth (locus YNR049C, strain mso1, active compounds read low) of 1.01. The normalized growth (locus YOR001W, strain rrp6, active compounds read low) was 1.01, the normalized growth (locus YOR070C, strain gyp1, active compounds read low) was 1 and the normalized growth (locus YOR080W, strain dia2, active compounds read low) was 1. The normalized growth (locus YOR083W, strain WHI5, active compounds read low) was 0.934, the normalized growth (locus YOR106W, strain vam3, active compounds read low) was 0.994 and the normalized growth [7] was 0.928. For the same molecule, the normalized growth (locus YOR265W, strain rbl2, active compounds read low) was 1.01, the normalized growth (locus YOR270C, strain vph1, active compounds read low) was 0.934 and the normalized growth (locus YOR290C, strain snf2, active compounds read low) was 0.999. The normalized growth (locus YPL051W, strain arl3, active compounds read low) was 0.984, the normalized growth (locus YPL078C, strain atp4, active compounds read low) was 0.989 and the normalized growth (locus YPL106C, strain sse1, active compounds read low) was 0.988. The normalized growth (locus YPL240C, strain hsp82, active compounds read low) was 1 and the normalized growth [8] was 0.923.
